# Reference: PMC7862700, “An all-to-all approach to the identification of sequence-specific readers for epigenetic DNA modifications on cytosine”
# Legend:
# Assay in all cases: DAPPL (digital affinity profiling via proximity ligation, sequencing); 10 mM Tris-HCl pH 7.5, 50 mM NaCl, 1 mM DTT, 4% glycerol, room temperature, 30 min; GST-TFs on glutathione beads, 16-mer random dsDNA library, 0.1% formaldehyde crosslink after washing; high values mean tight binding
# [1] = target: T1, FEV (Homo sapiens, UniProt Q99581 1-238); details: protein: recombinant; tags: N-terminal GST; dsDNA, one strand shown
# T1 sequence: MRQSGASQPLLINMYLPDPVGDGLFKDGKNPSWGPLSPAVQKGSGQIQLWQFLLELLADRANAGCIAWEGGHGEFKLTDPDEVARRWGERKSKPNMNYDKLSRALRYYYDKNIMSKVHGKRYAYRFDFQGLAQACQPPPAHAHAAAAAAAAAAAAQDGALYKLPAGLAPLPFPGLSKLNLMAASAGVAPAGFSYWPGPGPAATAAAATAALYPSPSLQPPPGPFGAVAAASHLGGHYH
# How it was run: (§1)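 The binding signal reported is, for every hexamer, its read frequency for a factor over its read frequency for the tag-only sample. Reads came from pools of yeast-expressed, GST-fused human transcription factors on glutathione beads, barcoded with DNA and mixed with that sample, which were incubated with 200 nmole of a random double-stranded 16-mer DNA library in Tris/NaCl/DTT/glycerol buffer at room temperature for 30 min. After washing, the pools were crosslinked with 0.1% formaldehyde, proximity-ligated with BsaI/T4 ligase for 1 h at 37 °C, PCR-amplified and sequenced on an Illumina NextSeq500.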
# [2] = target: ETV5 (Homo sapiens, UniProt P41161 1-510); details: protein: recombinant; tags: N-terminal GST; dsDNA, one strand shown
# ETV5, sequence (P41161 whole entry): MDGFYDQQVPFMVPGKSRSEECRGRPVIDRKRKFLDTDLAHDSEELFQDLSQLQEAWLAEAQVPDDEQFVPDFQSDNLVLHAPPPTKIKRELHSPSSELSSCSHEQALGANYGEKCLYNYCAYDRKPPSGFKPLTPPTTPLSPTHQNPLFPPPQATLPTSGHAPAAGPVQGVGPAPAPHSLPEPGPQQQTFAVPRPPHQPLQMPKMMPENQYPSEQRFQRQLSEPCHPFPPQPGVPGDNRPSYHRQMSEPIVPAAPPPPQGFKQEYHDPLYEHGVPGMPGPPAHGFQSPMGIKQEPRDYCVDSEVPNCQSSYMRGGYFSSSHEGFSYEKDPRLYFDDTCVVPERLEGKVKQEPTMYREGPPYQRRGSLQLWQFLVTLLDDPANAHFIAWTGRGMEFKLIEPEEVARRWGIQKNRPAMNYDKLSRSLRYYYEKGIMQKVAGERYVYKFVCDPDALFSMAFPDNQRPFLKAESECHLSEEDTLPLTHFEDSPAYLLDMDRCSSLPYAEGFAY
# How it was run: as §1
# [3] = target: HSF1 (Homo sapiens, UniProt Q00613 1-529); details: protein: recombinant; tags: N-terminal GST; chain copies: 3; dsDNA, one strand shown
# HSF1, sequence (Q00613 whole entry): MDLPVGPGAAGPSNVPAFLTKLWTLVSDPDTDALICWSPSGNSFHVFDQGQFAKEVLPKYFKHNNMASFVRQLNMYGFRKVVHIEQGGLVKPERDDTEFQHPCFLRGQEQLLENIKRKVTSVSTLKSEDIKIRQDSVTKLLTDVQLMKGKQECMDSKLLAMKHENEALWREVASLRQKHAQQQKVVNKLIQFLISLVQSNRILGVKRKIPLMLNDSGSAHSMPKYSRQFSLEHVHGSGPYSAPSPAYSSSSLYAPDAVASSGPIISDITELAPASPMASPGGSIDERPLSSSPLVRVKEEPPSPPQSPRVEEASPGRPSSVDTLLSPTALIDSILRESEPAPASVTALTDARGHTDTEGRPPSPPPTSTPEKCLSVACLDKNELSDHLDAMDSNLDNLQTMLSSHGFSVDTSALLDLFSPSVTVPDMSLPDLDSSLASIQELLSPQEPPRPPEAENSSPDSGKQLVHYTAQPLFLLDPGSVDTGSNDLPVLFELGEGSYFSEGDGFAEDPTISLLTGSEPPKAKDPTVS
# How it was run: as §1
# [4] = target: T2, SPIC (Homo sapiens, UniProt Q8N5J4 1-248); details: protein: recombinant; tags: N-terminal GST; dsDNA, one strand shown
# T2 sequence: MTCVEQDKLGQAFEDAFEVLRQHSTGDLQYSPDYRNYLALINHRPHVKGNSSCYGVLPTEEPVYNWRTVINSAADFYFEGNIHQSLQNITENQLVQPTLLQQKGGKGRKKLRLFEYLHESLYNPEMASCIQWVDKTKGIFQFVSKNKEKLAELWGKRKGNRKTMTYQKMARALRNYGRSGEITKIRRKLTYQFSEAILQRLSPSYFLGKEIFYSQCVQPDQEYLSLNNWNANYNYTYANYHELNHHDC
# How it was run: as §1
# [5] = target: ELF4 (Homo sapiens, UniProt Q99607 1-663); details: protein: recombinant; tags: N-terminal GST; dsDNA, one strand shown
# ELF4, sequence (Q99607 whole entry): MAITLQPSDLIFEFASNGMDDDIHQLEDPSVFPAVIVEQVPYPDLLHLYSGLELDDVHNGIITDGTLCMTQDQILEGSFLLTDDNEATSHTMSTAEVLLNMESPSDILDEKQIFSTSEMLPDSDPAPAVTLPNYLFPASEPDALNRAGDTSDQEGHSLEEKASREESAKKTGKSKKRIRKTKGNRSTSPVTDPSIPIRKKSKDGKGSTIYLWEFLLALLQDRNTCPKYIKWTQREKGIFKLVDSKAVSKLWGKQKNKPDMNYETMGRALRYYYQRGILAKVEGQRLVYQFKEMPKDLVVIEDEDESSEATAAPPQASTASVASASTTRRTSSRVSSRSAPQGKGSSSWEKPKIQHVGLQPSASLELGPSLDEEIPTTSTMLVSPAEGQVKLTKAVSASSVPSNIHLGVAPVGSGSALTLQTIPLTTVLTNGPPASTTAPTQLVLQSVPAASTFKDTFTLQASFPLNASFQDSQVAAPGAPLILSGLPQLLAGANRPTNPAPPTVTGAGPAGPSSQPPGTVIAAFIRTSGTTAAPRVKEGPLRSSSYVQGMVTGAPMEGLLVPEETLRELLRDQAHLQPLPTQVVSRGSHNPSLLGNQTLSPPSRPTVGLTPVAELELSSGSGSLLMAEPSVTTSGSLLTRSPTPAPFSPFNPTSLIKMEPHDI
# How it was run: as §1
# [6] = target: T3, ELK4 (Homo sapiens, UniProt P28324-2 1-405); details: protein: recombinant; tags: N-terminal GST; dsDNA, one strand shown
# T3 sequence: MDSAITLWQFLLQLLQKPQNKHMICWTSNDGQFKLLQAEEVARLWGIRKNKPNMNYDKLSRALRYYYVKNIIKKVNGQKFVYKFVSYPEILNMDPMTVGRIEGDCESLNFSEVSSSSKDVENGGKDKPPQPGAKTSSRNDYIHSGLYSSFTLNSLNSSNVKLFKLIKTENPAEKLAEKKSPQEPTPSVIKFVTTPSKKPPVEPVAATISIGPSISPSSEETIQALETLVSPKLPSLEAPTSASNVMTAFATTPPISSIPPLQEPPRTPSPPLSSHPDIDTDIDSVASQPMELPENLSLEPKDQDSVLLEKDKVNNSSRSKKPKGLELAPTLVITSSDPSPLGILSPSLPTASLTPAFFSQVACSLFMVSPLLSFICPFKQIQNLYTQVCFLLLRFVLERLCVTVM
# How it was run: as §1
# [7] = target: T4, ETV2 (Homo sapiens, UniProt O00321 1-342); details: protein: recombinant; tags: N-terminal GST; dsDNA, one strand shown
# T4 sequence: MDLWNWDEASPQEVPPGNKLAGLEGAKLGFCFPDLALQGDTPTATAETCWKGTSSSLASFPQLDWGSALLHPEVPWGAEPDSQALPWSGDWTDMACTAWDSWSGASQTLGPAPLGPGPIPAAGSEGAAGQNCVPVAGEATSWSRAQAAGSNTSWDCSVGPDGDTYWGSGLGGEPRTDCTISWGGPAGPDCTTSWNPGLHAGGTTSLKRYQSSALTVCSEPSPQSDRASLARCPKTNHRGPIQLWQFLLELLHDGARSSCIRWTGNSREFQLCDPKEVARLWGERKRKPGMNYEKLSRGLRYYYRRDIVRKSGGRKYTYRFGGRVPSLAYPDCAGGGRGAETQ
# How it was run: as §1
# [8] = target: T5, ELF3 (Homo sapiens, UniProt P78545 1-371); details: protein: recombinant; tags: N-terminal GST; dsDNA, one strand shown
# T5 sequence: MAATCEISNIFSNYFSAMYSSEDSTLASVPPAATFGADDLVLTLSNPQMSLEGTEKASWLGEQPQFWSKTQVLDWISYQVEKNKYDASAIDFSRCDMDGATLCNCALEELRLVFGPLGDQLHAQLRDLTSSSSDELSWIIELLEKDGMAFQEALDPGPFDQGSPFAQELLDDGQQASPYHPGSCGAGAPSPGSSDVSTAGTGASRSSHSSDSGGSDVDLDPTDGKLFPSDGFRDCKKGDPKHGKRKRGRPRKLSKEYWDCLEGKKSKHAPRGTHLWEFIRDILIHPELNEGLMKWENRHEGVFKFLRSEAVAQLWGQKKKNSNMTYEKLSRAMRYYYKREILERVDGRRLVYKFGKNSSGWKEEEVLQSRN
# How it was run: as §1
# [9] = target: CRX (Homo sapiens, UniProt O43186 1-299); details: protein: recombinant; tags: N-terminal GST; dsDNA, one strand shown
# CRX, sequence (O43186 whole entry): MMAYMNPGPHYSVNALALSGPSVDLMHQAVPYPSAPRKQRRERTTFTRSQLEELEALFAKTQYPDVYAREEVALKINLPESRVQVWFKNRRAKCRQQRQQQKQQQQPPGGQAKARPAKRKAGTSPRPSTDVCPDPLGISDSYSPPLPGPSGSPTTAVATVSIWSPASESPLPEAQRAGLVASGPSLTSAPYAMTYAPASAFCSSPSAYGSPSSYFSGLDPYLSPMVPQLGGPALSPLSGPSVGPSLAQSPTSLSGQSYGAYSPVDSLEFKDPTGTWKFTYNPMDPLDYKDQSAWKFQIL
# How it was run: as §1
# [10] = target: ETV1 (Homo sapiens, UniProt P50549 1-477); details: protein: recombinant; tags: N-terminal GST; dsDNA, one strand shown
# ETV1, sequence (P50549 whole entry): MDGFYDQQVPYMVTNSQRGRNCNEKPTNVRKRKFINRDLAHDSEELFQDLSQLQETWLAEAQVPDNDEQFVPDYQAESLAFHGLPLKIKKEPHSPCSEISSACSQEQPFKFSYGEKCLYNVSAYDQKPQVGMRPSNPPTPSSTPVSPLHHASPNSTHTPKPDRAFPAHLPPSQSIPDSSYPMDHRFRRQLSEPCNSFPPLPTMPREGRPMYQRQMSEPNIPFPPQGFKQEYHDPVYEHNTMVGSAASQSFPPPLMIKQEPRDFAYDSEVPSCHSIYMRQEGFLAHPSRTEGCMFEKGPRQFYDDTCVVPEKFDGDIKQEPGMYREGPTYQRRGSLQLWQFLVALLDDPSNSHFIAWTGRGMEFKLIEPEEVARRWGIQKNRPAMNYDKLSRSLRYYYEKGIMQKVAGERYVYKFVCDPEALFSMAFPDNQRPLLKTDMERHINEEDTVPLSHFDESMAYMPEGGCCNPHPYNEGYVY
# How it was run: as §1
# [11] = target: T6, ERF (Homo sapiens, UniProt P50548 1-548); details: protein: recombinant; tags: N-terminal GST; dsDNA, one strand shown
# T6 sequence: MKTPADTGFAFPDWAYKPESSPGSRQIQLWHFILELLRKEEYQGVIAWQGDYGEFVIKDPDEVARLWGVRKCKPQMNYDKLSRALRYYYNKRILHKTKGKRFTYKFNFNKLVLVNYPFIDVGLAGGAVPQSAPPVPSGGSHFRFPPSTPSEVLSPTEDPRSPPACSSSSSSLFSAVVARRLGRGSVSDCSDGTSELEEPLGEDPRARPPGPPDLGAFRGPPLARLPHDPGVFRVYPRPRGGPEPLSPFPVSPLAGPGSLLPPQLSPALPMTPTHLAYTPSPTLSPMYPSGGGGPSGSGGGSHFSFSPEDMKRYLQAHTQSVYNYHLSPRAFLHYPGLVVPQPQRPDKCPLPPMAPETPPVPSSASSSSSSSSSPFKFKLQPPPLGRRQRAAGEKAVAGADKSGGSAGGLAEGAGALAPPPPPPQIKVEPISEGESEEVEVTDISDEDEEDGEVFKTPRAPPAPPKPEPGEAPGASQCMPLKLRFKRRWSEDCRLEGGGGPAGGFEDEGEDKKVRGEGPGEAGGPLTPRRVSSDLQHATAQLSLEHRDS
# How it was run: as §1
# [12] = target: T7, ETV3L (Homo sapiens, UniProt Q6ZN32 1-361); details: protein: recombinant; tags: N-terminal GST; dsDNA, one strand shown
# T7 sequence: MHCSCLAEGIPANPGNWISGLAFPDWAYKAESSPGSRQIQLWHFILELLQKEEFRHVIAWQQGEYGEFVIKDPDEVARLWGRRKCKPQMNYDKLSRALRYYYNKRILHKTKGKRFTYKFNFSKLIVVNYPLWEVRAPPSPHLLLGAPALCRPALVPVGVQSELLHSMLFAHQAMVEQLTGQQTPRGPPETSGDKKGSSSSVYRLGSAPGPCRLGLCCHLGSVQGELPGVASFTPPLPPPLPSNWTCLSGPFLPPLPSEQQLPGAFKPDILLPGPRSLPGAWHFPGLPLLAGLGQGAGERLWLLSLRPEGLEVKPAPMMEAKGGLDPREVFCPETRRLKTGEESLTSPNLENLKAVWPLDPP
# How it was run: as §1
# [13] = target: T8, ETS2 (Homo sapiens, UniProt P15036 1-469); details: protein: recombinant; tags: N-terminal GST; dsDNA, one strand shown
# T8 sequence: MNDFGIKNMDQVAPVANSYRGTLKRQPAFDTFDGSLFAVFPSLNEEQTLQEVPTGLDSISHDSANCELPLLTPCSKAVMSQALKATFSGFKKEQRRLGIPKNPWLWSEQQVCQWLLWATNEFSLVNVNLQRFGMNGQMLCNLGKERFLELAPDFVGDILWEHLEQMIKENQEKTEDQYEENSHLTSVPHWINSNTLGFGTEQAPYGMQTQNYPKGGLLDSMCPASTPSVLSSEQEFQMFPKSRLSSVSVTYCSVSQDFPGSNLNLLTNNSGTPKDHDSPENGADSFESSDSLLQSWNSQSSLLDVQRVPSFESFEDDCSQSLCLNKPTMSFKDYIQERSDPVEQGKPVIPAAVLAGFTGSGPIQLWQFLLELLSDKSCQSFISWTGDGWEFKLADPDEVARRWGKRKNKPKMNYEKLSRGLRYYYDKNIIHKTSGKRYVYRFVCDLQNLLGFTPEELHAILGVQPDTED
# How it was run: as §1
# [14] = target: T9, SPDEF (Homo sapiens, UniProt O95238 1-335); details: protein: recombinant; tags: N-terminal GST; dsDNA, one strand shown
# T9 sequence: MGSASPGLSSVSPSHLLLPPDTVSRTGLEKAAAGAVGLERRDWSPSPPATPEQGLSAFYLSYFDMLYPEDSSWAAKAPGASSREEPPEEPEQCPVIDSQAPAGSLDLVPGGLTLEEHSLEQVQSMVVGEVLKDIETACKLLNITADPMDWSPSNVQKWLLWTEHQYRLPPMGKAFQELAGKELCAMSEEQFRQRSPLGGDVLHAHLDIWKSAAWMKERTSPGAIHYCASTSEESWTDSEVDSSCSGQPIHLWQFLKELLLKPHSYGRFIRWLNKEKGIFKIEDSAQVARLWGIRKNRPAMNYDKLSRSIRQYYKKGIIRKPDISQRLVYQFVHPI
# How it was run: as §1
# [15] = target: T10, ETV7 (Homo sapiens, UniProt Q9Y603 1-341); details: protein: recombinant; tags: N-terminal GST; dsDNA, one strand shown
# T10 sequence: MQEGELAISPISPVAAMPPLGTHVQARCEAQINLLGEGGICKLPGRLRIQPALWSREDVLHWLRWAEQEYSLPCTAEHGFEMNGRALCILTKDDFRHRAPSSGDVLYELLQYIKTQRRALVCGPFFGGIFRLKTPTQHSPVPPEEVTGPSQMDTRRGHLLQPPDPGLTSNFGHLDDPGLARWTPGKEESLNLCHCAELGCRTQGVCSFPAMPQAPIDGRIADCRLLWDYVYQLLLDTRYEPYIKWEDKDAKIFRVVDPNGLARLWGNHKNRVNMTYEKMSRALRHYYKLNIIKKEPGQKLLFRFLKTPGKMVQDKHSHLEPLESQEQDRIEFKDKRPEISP
# How it was run: as §1
# [16] = target: T11, ELF5 (Homo sapiens, UniProt Q9UKW6-2 1-255); details: protein: recombinant; tags: N-terminal GST; dsDNA, one strand shown
# T11 sequence: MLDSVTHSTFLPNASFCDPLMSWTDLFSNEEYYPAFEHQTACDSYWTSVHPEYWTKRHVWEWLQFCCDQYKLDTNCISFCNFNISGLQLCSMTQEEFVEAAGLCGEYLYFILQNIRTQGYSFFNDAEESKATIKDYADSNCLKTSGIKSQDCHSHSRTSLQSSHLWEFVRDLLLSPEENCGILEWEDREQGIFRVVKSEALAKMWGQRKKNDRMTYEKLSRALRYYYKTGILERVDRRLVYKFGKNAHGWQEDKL
# How it was run: as §1
# [17] = target: T12, ETV3 (Homo sapiens, UniProt P41162-2 1-143); details: protein: recombinant; tags: N-terminal GST; dsDNA, one strand shown
# T12 sequence: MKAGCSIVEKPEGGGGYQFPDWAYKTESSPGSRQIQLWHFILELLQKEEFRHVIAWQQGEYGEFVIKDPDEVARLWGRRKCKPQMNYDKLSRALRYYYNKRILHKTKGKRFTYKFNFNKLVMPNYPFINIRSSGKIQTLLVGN
# How it was run: as §1
# [18] = target: ETV6 (Homo sapiens, UniProt P41212 1-452); details: protein: recombinant; tags: N-terminal GST; dsDNA, one strand shown
# ETV6, sequence (P41212 whole entry): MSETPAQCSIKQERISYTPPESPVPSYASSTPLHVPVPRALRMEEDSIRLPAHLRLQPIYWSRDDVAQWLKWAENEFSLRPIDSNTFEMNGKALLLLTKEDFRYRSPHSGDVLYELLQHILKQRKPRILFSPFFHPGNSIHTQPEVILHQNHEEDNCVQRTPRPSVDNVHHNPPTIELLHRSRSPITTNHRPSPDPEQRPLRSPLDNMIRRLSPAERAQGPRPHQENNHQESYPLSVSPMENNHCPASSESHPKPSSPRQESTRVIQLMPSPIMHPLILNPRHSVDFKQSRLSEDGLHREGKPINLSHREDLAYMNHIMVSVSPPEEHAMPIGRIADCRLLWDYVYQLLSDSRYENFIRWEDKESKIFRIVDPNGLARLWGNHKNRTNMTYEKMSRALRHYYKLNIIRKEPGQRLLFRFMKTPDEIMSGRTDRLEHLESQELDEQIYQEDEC
# How it was run: as §1
sequence,measurement,setting,value
ACGGAT,binding signal,[1],"1.54 fold enrichment (6-mer frequency, TF over GST control)"
same,binding signal,[2],"1.32 fold enrichment (6-mer frequency, TF over GST control)"
same,binding signal,[3],"1.18 fold enrichment (6-mer frequency, TF over GST control)"
same,binding signal,[4],"1.38 fold enrichment (6-mer frequency, TF over GST control)"
same,binding signal,[5],"1.19 fold enrichment (6-mer frequency, TF over GST control)"
same,binding signal,[6],"1.12 fold enrichment (6-mer frequency, TF over GST control)"
same,binding signal,[7],"1.2 fold enrichment (6-mer frequency, TF over GST control)"
same,binding signal,[8],"1.3 fold enrichment (6-mer frequency, TF over GST control)"
same,binding signal,[9],"1.61 fold enrichment (6-mer frequency, TF over GST control)"
same,binding signal,[10],"1.23 fold enrichment (6-mer frequency, TF over GST control)"
same,binding signal,[11],"1.11 fold enrichment (6-mer frequency, TF over GST control)"
same,binding signal,[12],"1.23 fold enrichment (6-mer frequency, TF over GST control)"
same,binding signal,[13],"1.3 fold enrichment (6-mer frequency, TF over GST control)"
same,binding signal,[14],"1.94 fold enrichment (6-mer frequency, TF over GST control)"
same,binding signal,[15],"1.13 fold enrichment (6-mer frequency, TF over GST control)"
same,binding signal,[16],"1.34 fold enrichment (6-mer frequency, TF over GST control)"
same,binding signal,[17],"1.3 fold enrichment (6-mer frequency, TF over GST control)"
same,binding signal,[18],"1.22 fold enrichment (6-mer frequency, TF over GST control)"
